# KB-V1 MDR tox: KB-V1 MDR subline cytotoxicity. AID 1347076. KB-V1 MDR cells viability, CellTiter-Glo, 72 h. hit rate 3.4% among 400,000. Potency, µM (doses to about 46.1 µM), usual class: cytotoxic; also: % is scaled to controls: 0 for no effect and ±100 for the full control effect; nearly all actives have a fitted effect of over 60% in size
#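 Cells of the MDR subline KB-V1 are plated, dosed with compound at multiple concentrations, and incubated 72 h at 37 degrees C; CellTiter-Glo is then added and luminescence read after 10 min.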
# KB-3-1 cytotox: KB-3-1 parental cell cytotoxicity; KB-3-1 viability, CellTiter-Glo ATP luminescence, 72 h; Potency, µM (top dose mostly 46.1 µM), actives largely listed as cytotoxic; hit rate 1.4% among 400,000; AID 1347075; also: % is scaled to controls: 0 for no effect and ±100 for the full control effect; nearly all actives have a fitted effect of over 60% in size
#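 Here the drug-naive KB-3-1 line serves as comparator for MDR sub-line selectivity; cells received compound titrations, 72 h at 37 °C, then CellTiter-Glo readout.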
# RORgamma inh: inhibitors of mouse ROR gamma transcriptional activity; P51450; Drosophila S2 Gal4-RORgamma UAS-luciferase reporter, 20 h; Potency, µM (highest dose often 53.6 µM), inactives show top-dose activity change, negative = inhibition, actives largely listed as inhibitors; hit rate 5.4% among 310,000; also: % is scaled to controls: 0 for no effect and ±100 for the full control effect; nearly all actives have a fitted effect of over 60% in size
# Target sequence (P51450 whole entry, looked up, the tested form may be a part): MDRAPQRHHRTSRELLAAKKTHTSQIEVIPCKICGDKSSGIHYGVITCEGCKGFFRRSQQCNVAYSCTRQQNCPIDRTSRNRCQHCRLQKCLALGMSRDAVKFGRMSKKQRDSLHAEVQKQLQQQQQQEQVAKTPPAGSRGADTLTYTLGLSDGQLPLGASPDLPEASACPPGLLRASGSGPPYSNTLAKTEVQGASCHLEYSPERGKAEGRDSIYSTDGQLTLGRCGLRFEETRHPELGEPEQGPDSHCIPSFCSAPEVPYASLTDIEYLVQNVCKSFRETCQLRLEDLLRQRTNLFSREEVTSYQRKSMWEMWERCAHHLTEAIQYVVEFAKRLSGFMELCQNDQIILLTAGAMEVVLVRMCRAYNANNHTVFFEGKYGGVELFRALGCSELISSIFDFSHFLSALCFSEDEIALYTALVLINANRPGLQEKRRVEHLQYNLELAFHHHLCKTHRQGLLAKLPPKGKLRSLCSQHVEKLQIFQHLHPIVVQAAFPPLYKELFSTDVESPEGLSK
#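 Luminescence from a UAS-regulated Photinus luciferase reporter in stably transfected Drosophila Schneider cells is measured; decreased signal marks ROR gamma inhibition. Fusion expression is induced by 700 uM copper sulfate for 20 hr.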
# VP16 counter: inhibits Gal4-VP16 luciferase reporter, ROR gamma counter-screen. Drosophila S2 Gal4-VP16 UAS-luciferase, luminescence, 20 h. Potency, µM (doses to about 53.6 µM), for the others: top-dose activity, negative = inhibition, actives largely listed as inhibitors. hit rate 3.5% among 310,000;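 also: Gal4-VP16 expression switched on by copper sulfate through the metallothionein promoter; % is scaled to controls: 0 for no effect and ±100 for the full control effect; nearly all actives have a fitted effect of over 50% in size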
# SW480 rerep: induces DNA re-replication in SW480 colon adenocarcinoma cells; SW480 DNA re-replication, Hoechst DNA content imaging, 48 h; Potency, µM (highest dose often 46.1 µM), without a hit: top-dose re-replication activation, actives largely listed as activators; hit rate 1.8% among 340,000; also: % of control where 0% means no effect; nearly all actives have a fitted effect of over 55% in size
#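 Image-based DNA-content assay: after two days of treatment, nuclei were labelled with the DNA dye Hoechst and imaged, and hits were compounds raising the count of nuclei showing high fluorescence intensity.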
# MCF10A rereplic: inducers of DNA re-replication in MCF 10A breast cells. MCF 10A DNA re-replication, Hoechst nuclear intensity, 48 h. Potency, µM (titrated, usually from 46.1 µM), inactives show at the top dose activity, positive = re-replication, actives largely listed as activators. hit rate 2.9% among 350,000. AID 624296; also: % of control where 0% means no effect; nearly all actives have a fitted effect of over 50% in size
# Numbers without * were called inactive; i = inactive; ? = inconclusive; / = not tested or not shown; [ ] = remark or other dose. Only some compounds are listed: those with a hit (about 10% of all), similar ones and a draw of the others. Calls follow the shape of the dose curve; as a rule, active = well fitted curve in the direction sought with a large enough effect; inconclusive = small, poorly fitted or top-dose-only effect, or another doubt; inactive = no such curve, though single readings can be large; an effect the other way counts as inactive or inconclusive. Potency is read from the fitted curve at half-maximal effect.
SMILES,KB-V1 MDR tox,KB-3-1 cytotox,RORgamma inh,VP16 counter,SW480 rerep,MCF10A rereplic
Cc1ccc(-c2nn(-c3ccc(F)cc3F)c3c2cnc2c(F)cccc23)cc1,i,i,/,/,/,/
CCCN1CCN(C(=S)Nc2ccc([N+](=O)[O-])cc2)CC1,21µM*,i,22%,-1%,-11%,18%
O=C(N/N=C/c1ccoc1)c1cccc([N+](=O)[O-])c1,i,i,11µM*,?,-1%,11%
COc1ccccc1NC(=S)N=Nc1c(O)[nH]c2ccc(Br)cc12,?,2.3µM*,2µM*,5.6µM*,-1%,?
CC(NC(=O)Cc1ccc(NS(=O)(=O)c2cccc(C(F)(F)F)c2)cc1)c1ccccn1 (centres undefined),21µM*,?,6%,1%,-7%,12%
COc1ccc(Br)c2c1-c1nc(NC(=O)c3ccc(F)cc3)sc1C2,i,i,/,/,/,/
COc1cc(/C=C/C(=O)c2ccc(C)c([N+](=O)[O-])c2)cc(OC)c1O,?,i,?,?,/,9.2µM*
O=C(NC1CCCC1)C(c1ccc(F)cc1)N(Cc1ccc(F)cc1)C(=O)CCl (centres undefined),18µM*,?,-8%,-10%,?,14%
FC(F)(F)c1cccc(-c2nn[nH]n2)c1,i,i,12%,-3%,0%,-4%
Cc1ccnc2ccc(N)cc12,i,i,/,/,/,/
COc1cccc(Cn2cnc(-c3ccccc3OC)c2-c2cccs2)c1,i,?,/,/,/,/
Cc1ccc(NC(=O)N2CCOCC2)cc1NC(=O)N1CCOCC1,i,i,/,/,/,/
COC(=O)N/N=C/c1ccc([N+](=O)[O-])s1,?,i,-19%,-22%,?,-8%
CC(Oc1ccc(Br)cc1)C(=O)Nc1ccc(S(=O)(=O)NC2=NCCCCC2)cc1 (centres undefined),23µM*,i,/,/,-2%,-3%
N=c1ccn(Cc2ccc(F)cc2)cc1,i,5.8µM*,?,?,-4%,13%
CO/N=C/NC(=O)Cc1cn(-c2ncc(C(F)(F)F)cc2Cl)c2ccccc12,13µM*,?,7%,-9%,2%,-15%
Cc1ccc(CSc2nnc(-c3ccc(NC(=O)CCc4ccccc4)cc3)n2C)cc1,i,i,/,/,/,/
Ic1ccc(Nc2nc(NCCN3CCOCC3)nc(N3CCOCC3)n2)cc1,i,i,/,/,/,/
COc1ccc(N(C(=O)c2ccco2)C(C(=O)NC2CCCCC2)c2cccs2)cc1OC (centres undefined),i,i,?,-3%,0%,-1%
CCNC(=O)C1CCCN(C(=O)Cc2cccs2)CC1 (centres undefined),i,i,/,/,/,/
O=C(/C=C/c1ccc([N+](=O)[O-])s1)N1CCCC1,?,?,6.3µM*,13µM*,12µM*,-1%
CCC(=O)N1CCc2cc(S(=O)(=O)CCC(=O)Nc3cc(Cl)ccc3OC)ccc21,i,i,/,/,/,/
COc1ccccc1C1=Nn2c(nnc2C2CCCCC2)SC1,i,i,-16%,2%,-5%,19%
C=COC(=O)NC1CCc2cc(OC)c(OC)c(OC)c2-c2ccc(SC)c(=O)cc21 (centres undefined),?,0.0065µM*,/,/,?,17%
COc1ccc(CN2CC[C@H]3C=CC[C@@H](C(=O)NC4CCCCC4)[C@H]3C2=O)cc1OC,i,i,/,/,/,/
SMILES,KB-V1 MDR tox,KB-3-1 cytotox,RORgamma inh,VP16 counter,SW480 rerep,MCF10A rereplic
Cc1ccc(-n2c(-c3ccncc3)n[nH]c2=S)c(C)c1,i,i,11µM*,?,4%,-2%
COCCn1c(C)cc(C(=O)CSc2nnc3ccccn23)c1C,i,i,3.2µM*,?,-12%,11%
COc1ccc(CCN2C(=O)c3cccc4cccc(c34)C2=O)cc1OC,i,i,-29%,-9%,-2%,8%
N=c1c2c(-c3ccccc3)c(-c3ccccc3)n(Cc3ccco3)c2ncn1CCN1CCOCC1,?,?,-18%,-6%,27%,?
COC(=O)CCC(=O)NC(=S)Nc1ccc(S(=O)(=O)Nc2cc(OC)nc(OC)n2)cc1,i,i,17%,-4%,2.6µM*,-4%
COc1cc(CNCc2ccccn2)ccc1OCc1cccc(Cl)c1,i,i,4µM*,?,?,13µM*
COc1ccc(C)cc1NC(=O)C(=O)NNC(=O)COc1ccc(Cl)cc1,i,i,?,7%,-7%,21µM*
COC(=O)CCC(C)C1CCC2C3CCC4CC(O)CCC4(C)C3CC(O)C12C (centres undefined),i,i,/,/,1%,21µM*
Cc1cccc(/C=C\c2nc3ccccc3c(=O)[nH]2)c1,?,15µM*,-34%,-28%,21µM*,5.8µM*
Cc1ccc(C2CC(=O)C=C(NCc3ccccc3)C2)cc1 (centres undefined),21µM*,15µM*,39%,4%,23µM*,21µM*
CCCn1c(C)cc(/C=C(\C#N)C(=O)OCC(=O)Nc2ccc(OC)c(Cl)c2)c1C,?,i,?,12%,7%,3%
O=C(CC12CC3CC(C1)CC(CC(=O)N1CCCC1)(C3)C2)N1CCCC1,15µM*,i,-7%,3%,-2%,3%
CN(C)Cc1ccccc1-c1cccc2nccn12,i,i,/,/,/,/
CCc1cccc(NC(=O)CN(c2ccc(C)cc2)S(=O)(=O)c2cccs2)c1,?,i,/,/,/,/
CC(=O)N1CCN(c2nc(CC(C)C)c3c(c2C#N)CCC3)CC1,i,i,12%,1%,-10%,14%
Cc1ccc2nc(-c3ccccn3)[nH]c2c1,18µM*,?,4µM*,6.3µM*,0%,-15%
O=S(=O)(c1ccc(Br)cc1)c1nnn2c1nc(NCc1cccs1)c1sccc12,i,i,/,/,/,/
O=C(CSc1n[nH]c(-c2ccncc2)n1)Nc1ccccc1,i,i,-34%,-4%,-15%,-11%
CCC(=O)N1CCc2cc(S(=O)(=O)CCC(=O)Nc3ccc(OC(F)(F)F)cc3)ccc21,i,i,/,/,/,/

# Source: PubChem (National Center for Advancing Translational Sciences (NCATS))
